# Results filed as inconclusive are left out. Values without a mark were called inactive. Active and inactive are the calls of the source. The call rests on the fitted dose curve; in most records, active means well fitted curve in the direction sought with a large enough effect; inconclusive means small, poorly fitted or top-dose-only effect, or effect the other way, or another doubt; inactive means no such curve, though single readings can be large or run the other way.
# Assay: Secondary Assay for lipid storage modulators: AML12 cell LDSA assay for probe SAR
# Details: AML12 lipid droplet accumulation, BODIPY 493/503 imaging, oleate; series mostly up to 46.1 µM; activity change, negative = inhibition: at the top concentration
# Source text: NIH Molecular Libraries Probe Production Centers Network [MLPCN] NIH Chemical Genomics Center [NCGC] MLPCN Grant: 1 R03 MH085686-01 Assay Submitter (PI): Beller, Mathias; Max-Planck-Institut fur Biophysikalische Chemie NCGC Assay Overview: Storing lipids as a reservoir for energy or the anabolism of elementary metabolites is a common feature of probably all cells and is conserved from bacteria to humans. The universal cellular lipid storage organelle is the so-called lipid storage droplet (LD). Although ubiquitous, LDs share a simple structure composed of a hydrophobic core that harbors the storage lipids, which is shielded by a droplet-specific phospholipid monolayer to which proteins are attached. The current model of LD biogenesis involves an incorporation of the lipid core into the membrane leaflets of the endoplasmic reticulum (ER) followed by a subsequent budding-like maturation of a LD, which ultimately pinches off. Once released, LD volume can increase by localized lipogenesis or fusion of existing droplet. Storage lipids are re-mobilized enzymatically by lipase activity. Lipase regulation in the adipocyte is heavily studied and involves multiple components including catecholamine signaling, the LD-associated proteins Perilipin and comparative gene identification (CGI-58) and at least two lipases named hormone sensitive lipase (HSL) and adipocyte triglyceride lipase (ATGL). LD regulation outside of the adipocyte is poorly understood and only few components are known. However, there is an urgent need to learn more about ectopic fat depots as mislocalized storage of lipids, for example in the liver or muscle, is an eminent health problem associated with insulin resistance or the metabolic syndrome.
# NCGC Assay Protocol Summary: The assay was performed with AML12 cells, using an oleic acid feeding protocol similar to the S3 assay. We dispensed 4 uL of cells to give 700 cells/well into Greiner bio-one 1,536-well plates (black walled, clear bottom). Triacsin C (Sigma-Aldrich T-4540), an inhibitor of long-chain fatty acyl CoA synthetase that blocks synthesis of triglycerides, was used as a positive control for lipid under-storage using a final concentration of 20 uM. The orexin antagonist, SB408124 - previously identified to stimulate lipid over-storage, was used as a positive control for lipid over-storage using a final concentration of 20 uM. A total of 23 nL of compound solution of different concentrations were transferred to the assay plates using a Kalypsys pin tool equipped with a 1,536-pin array containing 10-nL slotted pins (FP1S10, 0.457-mm diameter, 50.8 mm long; V&P Scientific). One microliter of oleic acid was added (400 uM final concentration), and the plate was lidded with stainless steel rubber gasket lined lids containing pinholes. After 18-24 h incubation at […] and 95% humidity, 4 uL of the dyes BODIPY 493/503 (Molecular Probes) and the Cell Tracker Red CMTPX dye (Molecular Probes) were added to the wells to stain lipid droplets and enumerate cell number, respectively. Fluorescence was detected by excitation of the fluorophores with a 488-nm laser on an Acumen Explorer (TTP Lab Tech). The total intensity in channel 2 (500-530 nm) reflected lipid droplet accumulation. Cells were detected using channel 3 (575-640 nm) with 5-um width and 100-um depth filters. The ratio of the number of objects in PMT channel 2 over the number of objects in PMT channel 3 was also calculated. Percent activity was computed relative to an internal control (100% inhibited lipid droplet deposition due to the presence of 20 uM Triacsin C), which was added to 32 wells/plate.
SMILES,"activity change, negative = inhibition [%]",Potency
S=C(Nc1cc(Cl)ccc1Oc1ccccc1)N1CCN(c2ncccn2)CC1,10,–
O=C(NC1CCCc2c1cnn2-c1ccc(F)cc1F)c1cnon1 (centres undefined),-39.5,–
CN(C)CC(=O)NC1CCCc2c1cnn2-c1ccc(F)cc1F (centres undefined),5.26,–
O=C(CSc1nnc(NCc2ccccc2)s1)Nc1nc(-c2cccc(Br)c2)cs1,18.6,–
O=C(Cc1cccs1)Nc1nc(-c2ccc(F)cc2)cs1,4.29,–
O=C(NC1CCCc2c1cnn2-c1ccc(F)cc1F)C1CCCCC1 (centres undefined),5.26,–
COc1ccc(Cl)cc1NC(=S)N1CCN(c2ccccc2F)CC1,42.9,–
CCn1c(C(=O)NCCc2ccc(OC)cc2)cc2sccc21,-5.26,–
O=C(NC1CCCc2c1cnn2-c1ccc(F)cc1F)c1c(F)cccc1Cl (centres undefined),0,–
Cc1cccc(-c2ccc3ncnc(NCc4cccc(F)c4)c3c2)c1,-19.7,–
CCOC(=O)C1CCN(C(=O)C(C)(C)NC(=O)Nc2ccc([N+](=O)[O-])cc2)CC1,-39.6,–
O=C(NC1CCCc2c1cnn2-c1ccc(F)cc1F)c1cccc(=O)[nH]1 (centres undefined),-22.4,–
CCOc1ccc(CCNC(=O)c2cc3sccc3[nH]2)cc1OCC,-1.32,–
COc1ccc(CCNC(=O)c2cc3sccc3n2Cc2ccc(F)cc2)cc1OC,–,3.15 µM (active)

# From PubChem BioAssay AID504434 (National Center for Advancing Translational Sciences (NCATS), 2011)
